Compounds with a hit are over-represented: about 1.3% of the library has one in this group of screens.
MEX-5 binding: C. elegans MEX-5 TCR-2 RNA binding activity | Q9XUB2 | MEX-5/FITC-TCR2 RNA binding, fluorescence polarization; stronger effect = lower value | activity score (negative = inhibition of binding), % at 10 µM | 0.38% of 300,000 active;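 active = inhibition past about -25% in most replicates, and total fluorescence under double the plate's negative control median, limit read from the data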;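 also: 0% = DMSO and -100% = 5 µM competing unlabeled TCR2 RNA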
GLD-1 RNA inh: GLD-1-TGE RNA interaction inhibition (C. elegans) | 0.44% of 320,000 active | inhibition, % at 5.96 µM | purified GLD-1 + fluorescein TGE RNA, fluorescence polarization | Q17339;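 active = percent inhibition above a per-plate cutoff, the plate mean of test compounds plus 3 SD, cut at about 30% in these data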;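 also: 0% = DMSO wells with GLD-1 and probe and 100% = wells lacking GLD-1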
MCL1-BIM inh: MCL1-BIM-BH3 interaction inhibition (human); 0.68% of 320,000 active; inhibition, % at 10.9 µM; AID 2057; GST-MCL1 / FITC-Bim-BH3 fluorescence polarization; Q07820;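 active = inhibition above the mean inhibition of all tested compounds plus 3 SD, set per campaign, cut at about 40% in these data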;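 also: 0% = DMSO wells and 100% = unlabeled Bim-BH3 peptide control; higher means more loss of mP so more displacement of Bim peptide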
Target sequence (Q07820 whole entry, looked up): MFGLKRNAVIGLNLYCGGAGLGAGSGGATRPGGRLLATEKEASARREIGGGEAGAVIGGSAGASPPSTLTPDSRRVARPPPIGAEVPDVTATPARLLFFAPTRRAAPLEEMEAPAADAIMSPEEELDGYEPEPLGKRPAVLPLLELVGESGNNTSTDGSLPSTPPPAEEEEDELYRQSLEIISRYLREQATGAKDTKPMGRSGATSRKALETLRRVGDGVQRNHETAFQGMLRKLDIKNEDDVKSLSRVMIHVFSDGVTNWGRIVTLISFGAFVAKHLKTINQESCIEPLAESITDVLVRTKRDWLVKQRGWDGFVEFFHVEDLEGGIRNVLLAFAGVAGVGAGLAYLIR
BCLXL inh: Bcl-xL (human) inhibition. inhibition, % at 10.9 µM. 0.7% of 320,000 active. GST-Bcl-xL / FITC-Bim BH3 peptide fluorescence polarization. Q07817;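 active = inhibition above the mean of all tested compounds plus 3 SD, cutoff set per campaign, cut at about 30% in these data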;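 also: 0% = DMSO wells and 100% = unlabeled Bim-BH3 peptide competitor; inhibitors lower millipolarization by displacing the labeled peptide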
EBV gp42 block: EBV gp42 inhibition; Q1HVG2; Fluorescence polarization binding assay, mP read-out; inhibition, % (tested at 21.74 µM); 0.42% of 220,000 active; in the data active = inhibition above about 50%
An asterisk follows results filed as active.

What do the screens show for `CCN1CCN(C(=O)c2cc(=O)c3cc(C)ccc3o2)CC1`?
MEX-5 binding: -2.7; GLD-1 RNA inh: -2.5; MCL1-BIM inh: 10.9; BCLXL inh: 11.3

How did Oc1c(Br)cc(/C=N/n2c(-c3ccccc3)n[nH]c2=S)c(Br)c1O do in these assays?
MEX-5 binding: -52.0*; GLD-1 RNA inh: 8.4; MCL1-BIM inh: 108.1*; BCLXL inh: 60.2*

Results for O=c1oc(-c2ccco2)nc2ccccc12 ?
MEX-5 binding: -0.2; GLD-1 RNA inh: 8.5; MCL1-BIM inh: 2.9; BCLXL inh: 4.8; EBV gp42 block: -10.3

What do the screens show for `CCOc1ccc(-c2csc(NC(=O)CSC3=NC(=O)CN3C(C)=O)n2)c2ccccc12`?
MEX-5 binding: 0.1; GLD-1 RNA inh: -6.8; MCL1-BIM inh: 0.0; BCLXL inh: 1.1; EBV gp42 block: 130.3*

How did CCc1cc(C(=O)N/N=C/c2ccc(O)cc2O)c2ccccc2n1 do in these assays?
MEX-5 binding: -0.9; GLD-1 RNA inh: 2.5; MCL1-BIM inh: 8.5; BCLXL inh: 1.1

What do the screens show for `CCc1noc(C)c1C(=O)N1CCCC(N2CCN(c3cccc(Cl)c3)CC2)C1` (stereo unspecified)?
MEX-5 binding: 0.5; GLD-1 RNA inh: 2.4; MCL1-BIM inh: 4.3; BCLXL inh: 5.3

How did COc1ccc(C(C(=O)NC2CCCC2)N(C(=O)c2ccoc2C)c2ccccc2)cc1 (stereo unspecified) do in these assays?
MEX-5 binding: 3.4; GLD-1 RNA inh: -0.2; MCL1-BIM inh: -6.2; BCLXL inh: -0.8; EBV gp42 block: -0.8

Results for CCOc1c(C=C(C#N)C#N)c2ccccc2n1CC ?
MEX-5 binding: -38.7*; GLD-1 RNA inh: -4.0; MCL1-BIM inh: 16.1; BCLXL inh: 2.6; EBV gp42 block: 2.4

How did COc1ccc(Br)cc1C(=O)Nc1ccc(N2CCN(S(C)(=O)=O)CC2)cc1 do in these assays?
MEX-5 binding: -0.7; GLD-1 RNA inh: -1.3; MCL1-BIM inh: 3.1; BCLXL inh: -0.1; EBV gp42 block: 11.9

What do the screens show for `O=C(NCCCn1ccnc1)/C(=C\c1ccccc1Cl)NC(=O)c1ccccc1`?
MEX-5 binding: 1.8; GLD-1 RNA inh: -4.3; MCL1-BIM inh: -5.9; BCLXL inh: -2.9

Results for CC(=O)N1c2ccc(S(=O)(=O)N3CCCC(C(=O)Nc4ccc(F)cc4)C3)cc2CC1C (stereo unspecified) ?
MEX-5 binding: 0.5; GLD-1 RNA inh: -0.6; MCL1-BIM inh: 10.9; BCLXL inh: 73.1*

Results for Clc1ccc(CCNc2nc3ccccc3n3nnnc23)cc1 ?
MEX-5 binding: 0.0; GLD-1 RNA inh: -3.5; MCL1-BIM inh: -0.7; BCLXL inh: -2.3; EBV gp42 block: -16.4

Results for O=C(NCc1ccc(OC(F)(F)F)cc1)c1cccc2c1C(=O)c1ccc(N3CCC(Cc4ccccc4)CC3)cc1S2(=O)=O ?
GLD-1 RNA inh: 121.5*

Results for CC(Oc1ccc(-n2cnnn2)cc1)C(=O)O (stereo unspecified) ?
MEX-5 binding: -0.9; GLD-1 RNA inh: 2.8; MCL1-BIM inh: 5.0; BCLXL inh: 8.2; EBV gp42 block: 4.1

What do the screens show for `Cc1cccn2c(=O)c3cc(C(=O)NCc4ccco4)c(=N)n(C4CCCC4)c3nc12`?
MEX-5 binding: -8.6; GLD-1 RNA inh: 18.0; MCL1-BIM inh: 34.3; BCLXL inh: 33.6*

How did CC(=O)c1ccc2cccc3c2c1N=CN3C do in these assays?
MEX-5 binding: -6.2; GLD-1 RNA inh: 13.2; MCL1-BIM inh: 27.5; BCLXL inh: 33.3*; EBV gp42 block: 16.3

Results for CCOC(=O)N1CCC2(CC1)C(C#N)=C(N)Oc1c2c(C)nn1-c1cccc(Cl)c1 ?
MEX-5 binding: -15.9; GLD-1 RNA inh: -0.7; MCL1-BIM inh: 0.5; BCLXL inh: -3.4; EBV gp42 block: 52.4*

What do the screens show for `Cc1cc(Cl)ccc1NC(=S)N1CCN(C(=O)c2ccco2)CC1`?
MEX-5 binding: -6.1; GLD-1 RNA inh: 2.8; MCL1-BIM inh: 8.6; BCLXL inh: 9.9

Screening results deposited in PubChem by several laboratories.
